This is one part of the list. Unmarked numbers belong to inactive results. Activity calls are given as the source filed them.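 Rule for the calls: active = activation above the screen-wide mean activation plus 3 SD (cut at about 8% in these data); inactive = the rest.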
Assay: nonspecific BLA reporter activation – CHO NFAT-bla cells, FRET readout, counter-screen for GALR2 agonist project, confirmation (AID 865);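 note: 0% = DMSO with PBS wells and 100% = thapsigargin positive control wells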
Settings: beta-lactamase FRET activation, at 5.6 µM, hits give high values

SMILES | activation
COc1cc(SC#N)ccc1N=Cc1c(C)[nH]n(-c2ccc(C)cc2)c1=O | 9.72% (active)
O=[N+]([O-])c1ccccc1SNc1ccccn1 | -1.98%
CCCOc1ccc(C(=O)C(CCC(CNCC)C(=O)c2ccc(OCCC)cc2)CNCC)cc1 (stereo unspecified) | 0.75%
CC/C(C)=N/Nc1nc2sc3c(c2c(=O)[nH]1)CC(C)(C)OC3 | -1.22%
O=c1oc2cc(O)ccc2cc1-c1ccc(F)cc1 | 7.16%
Cc1ccc(CCC(=O)Nc2ncc(Cc3cc(Cl)ccc3Cl)s2)o1 | 13.5% (active)
CCOc1ccc2nc(Nc3nc4ccc(NC(C)=O)cc4s3)sc2c1 | 59.5% (active)
O=C(NC(=S)Nc1ccc(NC(=O)c2cccs2)cc1)c1ccc([N+](=O)[O-])cc1 | -1.18%
Cn1c(=O)oc2cc(S(=O)(=O)N3CCC(C(=O)Nc4ccc(OC(F)(F)F)cc4)CC3)ccc21 | 1.18%
O=C1COc2ccc(NC(=O)N3CCN(c4ccc(F)cc4)CC3)cc2N1 | -0.56%
CCOc1ccc(C(O)Cn2c(=N)n(CCN3CCCCC3)c3ccccc32)cc1 (stereo unspecified) | -2.38%
CC(=O)N(Cc1cccs1)C1CCOC(C)(C)C1 (stereo unspecified) | -3.67%
Fc1ccc(N2N=C(c3cccs3)CC2c2ccco2)c(F)c1 (stereo unspecified) | 0.42%
CC1(C)CC(=O)C=C(NCCN2CCNCC2)C1 | -2.3%
OC(COc1cccc2ccccc12)CN1CCN(c2ccccn2)CC1 (stereo unspecified) | 0.34%
CCN(C(=O)CSc1ncn[nH]1)c1cccc2ccccc12 | -1.97%
COc1ccc(C(=O)CN2C(=O)NC(C)(c3ccc(C)cc3)C2=O)cc1OC (stereo unspecified) | -1.81%
COc1ccc(Nc2oc(-c3ccccc3Cl)nc2C#N)cc1 | -0.84%
C=CCN(CC=C)S(=O)(=O)c1ccc(C(=O)Nc2nc3c(s2)CCc2ccccc2-3)cc1 | 1.61%
COc1ccccc1N1N=C(c2cccs2)CC1c1ccccc1 (stereo unspecified) | 6.25%
COCCN(CCOC)S(=O)(=O)c1ccc(C(=O)Nc2nc3c(s2)CCc2ccccc2-3)cc1 | 2.54%
COC(=O)c1ccc(NC(=O)C(C)N2C(=O)c3ccccc3C2=O)cc1 (stereo unspecified) | -1.44%
Cc1csc(NC(=O)c2ccc(-c3ccc(Cl)cc3Cl)o2)n1 | 0.5%
C=CCn1c(Oc2ccc(C(=O)OC)cc2)nc2c1c(=O)n(C)c(=O)n2C | -0.9%
Cc1ccc(Cc2c(C)nc3nc(SCC(=O)NCCN4CCOCC4)nn3c2C)cc1 | -0.81%
CC(=O)Oc1ccc(C(C)=O)c2c1OCCO2 | -1.79%

Reference: PubChem BioAssay AID865 (The Scripps Research Institute Molecular Screening Center, 2007)
